Data taken from PMC11062922 (Nature Chemical Biology, 2023).

Columns and labels:
Set-up in all cases: species or system human, MV4-11 + K-562 + COLO205 + SK-N-BE2 + OVCAR-8
Conditions in all cases: read-out: apparent Kd; compound concentrations:100 nM and 1000 nM (sheet 'Samples'); n = 1
CLK1 = system: CLK1
CLK4 = system: CLK4
CSNK1A1 = system: CSNK1A1
DYRK1A = system: DYRK1A
MAP3K5 = system: MAP3K5
MAP3K6 = system: MAP3K6
NUAK1 = system: NUAK1
NUAK2 = system: NUAK2
PDGFRB = system: PDGFRB
PI4KB = system: PI4KB
PKN2 = system: PKN2
PRKD2 = system: PRKD2
PRKD3 = system: PRKD3
RPS6KA1 = system: RPS6KA1
RPS6KA6 = system: RPS6KA6
RPS6KB1 = system: RPS6KB1

Molecule `C[C@@H]1CCNC(=O)c2cc3ccc(C(=O)Nc4nc5ccccc5n4CCCN(C)C)cc3n21` [BI00645435] has a potency estimated from few doses (CLK1) of 941 nM, a potency estimated from few doses (CLK4) of 931 nM and a potency estimated from few doses (CSNK1A1) of 1000 nM. For the same molecule, the potency estimated from few doses (DYRK1A) was 2100 nM, the potency estimated from few doses (MAP3K5) was 2300 nM and the potency estimated from few doses (MAP3K6) was 1700 nM. The potency estimated from few doses (NUAK1) was 110 nM, the potency estimated from few doses (NUAK2) was 383 nM and the potency estimated from few doses (PDGFRB) was 1670 nM. It also gave a potency estimated from few doses (PI4KB) of 581 nM, a potency estimated from few doses (PKN2) of 1760 nM and a potency estimated from few doses (PRKD2) of 731 nM. The potency estimated from few doses (PRKD3) was 1480 nM, the potency estimated from few doses (RPS6KA1) was 529 nM and the potency estimated from few doses (RPS6KA6) was 5.39 nM. For the same molecule, the potency estimated from few doses (RPS6KB1) was 106 nM.
